{"source": "PubChem BioAssay (EPA / NIEHS)", "note": "Activity calls are given as the source filed them. Rule for the calls: active = hit-call score of the fitted dose curve at least 0.9, where 1 is the maximum; inactive = score below 0.9."}
{"experiment": "ATG_RORE_CIS: Attagene CIS-FACTORIAL HepG2 Assay for human RAR-related Orphan Receptor Element (RORE) (AID 2282959)", "details": "HepG2 Attagene cis-factorial RORE reporter, mRNA; actives raise or lower the signal", "description": "ATG_CIS is a cell-based, multiplexed-readout assay that uses HepG2, a human liver cell line, with measurements taken at 24 hours after chemical dosing in a 24-well plate.ATG_RORE_CIS is one of 52 assay component(s) measured or calculated from the ATG_CIS assay. It is designed to make measurements of mRNA induction, a form of inducible reporter, as detected with fluorescence intensity signals by Reverse transcription polymerase chain reaction (RT-PCR) and Capillary electrophoresis technology.Data from the assay component ATG_RORE_CIS was analyzed into 1 assay endpoint. This assay endpoint, ATG_RORE_CIS, was analyzed with bidirectional fitting relative to DMSO as the negative control and baseline of activity. Using a type of inducible reporter, measures of mRNA for gain or loss-of-signal activity can be used to understand the reporter gene at the transcription factor-level as they relate to the gene RORA and RORB and RORC. Furthermore, this assay endpoint can be referred to as a primary readout, because this assay has produced multiple assay endpoints where this one serves a reporter gene function. To generalize the intended target to other relatable targets, this assay endpoint is annotated to the nuclear receptor intended target family, where the subfamily is orphan.\nHuman liver HepG2 cells are transiently transfected with multiple reporter transcription units (MRTUs) in 6-well plates using FuGene 6 reagent (Roche; 3 ml FuGene/1 mg DNA). The MRTU constructs are regulated by a cis-regulating element (promoter). […] A major difference between the CIS and TRANS system is that in CIS activities of endogenous TFs are measured, whereas the TRANS assay evaluates changes in activities of exogenous, chimeric NR-Gal4 proteins. […] At the end of 24 hour incubation, total RNA was isolated using TriZol reagent (Invitrogen). The isolated RNA is then reverse-transcribed using oligo(dT) primer and Mo-MLV reverse transcriptase (Invitrogen) with DNAse I (Ambion) treatment for 30 min. The one-tenth of the produced cDNA was amplified by PCR using Taq DNA polymerase (Invitrogen) and two reporter sequence-specific primers. The PCR products were fluorescently labeled by primer extension with 6-arboxyfluorescein (6-FAM) 5'-labeled reporter sequence-specific primer (2 min at 95 C, 20 s at 68 C and 10 min at 72 C) and these products were digested with 5U of HpaI (New England Biolabs) for 2h at 37 C. The fragments were purified using Qiaquick PCR columns (Qiagen), analyzed on an ABI 3130xL genetic analyzer (Applied Biosystems) with peak positions identified by using a set of X-rhodamine (ROX)-labeled MapMarker1000 molecular weight standards (BioVentures). The raw capillary electrophoresis data was processed using Attagraph software (Attagene)."}
{"smiles": "CCC1COC(=O)O1", "note": "(stereo not given)", "outcome": "inactive"}
{"smiles": "CCOC(=O)C1=NOC(c2ccccc2)(c2ccccc2)C1", "outcome": "inactive"}
{"smiles": "CCCC=C(C=O)CC", "outcome": "inactive"}
{"smiles": "O=C(OCc1ccccc1)c1ccc(O)cc1", "outcome": "inactive"}
{"smiles": "CC(C)OC(=O)c1ccccc1", "outcome": "inactive"}
{"smiles": "CCCCCCCCCCCCc1ccc(O)cc1", "outcome": "inactive"}
{"smiles": "COc1nccnc1CC(C)C", "outcome": "inactive"}
{"smiles": "CCCCOC(=O)CCC(C)=O", "outcome": "inactive"}
{"smiles": "Oc1ccc(-c2ccccc2)c(Cl)c1", "AC50": "33.4 µM (active)"}
{"smiles": "CCCCCCO", "outcome": "inactive"}
{"smiles": "CCCCCCCO", "outcome": "inactive"}
{"smiles": "CCCCCCCC(=O)OCC(COC(=O)CCCCCCC)OC(=O)CCCCCCC", "outcome": "inactive"}
{"smiles": "Cn1ccnc1", "outcome": "inactive"}
{"smiles": "CCCC/C=C/C=C\\C=O", "outcome": "inactive"}
{"smiles": "CC(=O)c1ccc(S(=O)(=O)NC(=O)NC2CCCCC2)cc1", "outcome": "inactive"}
{"smiles": "Oc1ccc(/C=C/c2cc(O)cc(O)c2)cc1", "outcome": "inactive"}
{"smiles": "CC1C(C)(C)C2=C(C(=O)CCC2)C1(C)C", "note": "(stereo not given)", "outcome": "inactive"}
{"smiles": "N#Cc1ccc(C2CCCc3cncn32)cc1", "note": "(stereo not given)", "outcome": "inactive"}
{"smiles": "CCOC(=O)c1ccc(C)cc1", "outcome": "inactive"}
{"smiles": "O=C(Oc1ccccc1)c1ccccc1O", "outcome": "inactive"}
{"smiles": "CC(C)=CCCC(C)=CC#N", "outcome": "inactive"}
{"smiles": "C=CCCCCCCCCOC(C)=O", "outcome": "inactive"}
{"smiles": "c1ccc2cnccc2c1", "outcome": "inactive"}
{"smiles": "CO[Si](CCCS)(OC)OC", "outcome": "inactive"}
{"smiles": "CCc1occc(=O)c1O", "outcome": "inactive"}
{"smiles": "CC(=O)CCC1=C(C)CCCC1(C)C", "outcome": "inactive"}
{"smiles": "CC1=CCC2CC1C2(C)C", "note": "(stereo not given)", "outcome": "inactive"}
{"smiles": "CCCCCOC(=O)CCCCC", "outcome": "inactive"}
{"smiles": "CC(=O)OC1CCCCC1C(C)(C)C", "note": "(stereo not given)", "outcome": "inactive"}
{"smiles": "O=C(Oc1ccccc1)c1ccccc1C(=O)Oc1ccccc1", "outcome": "inactive"}
{"smiles": "COC(=O)CC(C)CCC=C(C)C", "note": "(stereo not given)", "outcome": "inactive"}
{"smiles": "C=Cc1ccc(OC(C)=O)cc1", "outcome": "inactive"}
{"smiles": "CN(C)c1ccc2nc3ccc(=[N+](C)C)cc-3sc2c1", "outcome": "inactive"}
{"smiles": "CC(C)(c1ccccc1)c1ccc(Nc2ccc(C(C)(C)c3ccccc3)cc2)cc1", "outcome": "inactive"}
{"smiles": "Nc1ncnc2nc[nH]c12", "outcome": "inactive"}
{"smiles": "CCCCCCC=O", "outcome": "inactive"}
{"smiles": "c1ccc2sc(SSN3CCOCC3)nc2c1", "outcome": "inactive"}
{"smiles": "O=C(O)c1cc(O)c2ccccc2c1O", "outcome": "inactive"}
{"smiles": "Cc1c(Cl)cccc1Cl", "outcome": "inactive"}
{"smiles": "CCCSSCCC", "outcome": "inactive"}
